Screens (PubChem BioAssay)
VDR inh – Inhibitors of the vitamin D receptor (VDR): qHTS | Vitamin D3 receptor (Homo sapiens), P11473 | VDR-SRC2-3 peptide fluorescence polarization, 2 h | Potency, µM, for the others: max response, negative = inhibition, hits mostly inhibitors | actives 0.93% (n = 400,000); further: potency means the concentration at half of the fitted maximal effect; on the % scale 0 is the no-effect control and ±100 the full control effect
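Two reagent solutions held at 4 deg C in the dark were dispensed, compounds pinned at 23 nl, and the mixture incubated 2 h at room temperature. Read-out: fluorescence polarization of VDR–SRC2-3 peptide binding.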
Vif-APOBEC3F blk – qHTS for Inhibitors of Vif-A3F Interactions: qHTS; HeLa A3F-eYFP + Vif (tagged APOBEC3F with the HIV-1 protein that degrades it), YFP fluorescence increase; actives 0.2% (n = 390,000); Potency, µM (top dose mostly 46.1 µM), without a hit: at the top dose activity, negative = active; further: potency means the concentration at half of the fitted maximal effect; % of control where 0% means no effect; nearly all actives have a fitted effect of over 65% in size
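Fluorescence increase (Ex 488/Em 500-530) after overnight compound treatment at 37 deg C flags inhibition of Vif-driven A3F-eYFP loss in stable HeLa A3F-eYFP/Vif cells seeded overnight beforehand.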
TSHR antagonist – Antagonists of the Thyroid Stimulating Hormone Receptor: HTS campaign; Thyrotropin receptor (Homo sapiens), P16473; TSHR-expressing cells, TSH-stimulated cAMP HTRF, 2 h; stronger effect = lower value; activity change, negative = inhibition, % at 11.5 µM; actives 0.2% (n = 330,000); AID 504810, 2011;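 active means activity change below a set negative limit, meaning inhibition stronger than a set level, cut at about -70% in these data; inconclusive means activity change between two set negative limits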; further: on the % scale 0 is the no-effect control and ±100 the full control effect
Target sequence (P16473 whole entry, looked up): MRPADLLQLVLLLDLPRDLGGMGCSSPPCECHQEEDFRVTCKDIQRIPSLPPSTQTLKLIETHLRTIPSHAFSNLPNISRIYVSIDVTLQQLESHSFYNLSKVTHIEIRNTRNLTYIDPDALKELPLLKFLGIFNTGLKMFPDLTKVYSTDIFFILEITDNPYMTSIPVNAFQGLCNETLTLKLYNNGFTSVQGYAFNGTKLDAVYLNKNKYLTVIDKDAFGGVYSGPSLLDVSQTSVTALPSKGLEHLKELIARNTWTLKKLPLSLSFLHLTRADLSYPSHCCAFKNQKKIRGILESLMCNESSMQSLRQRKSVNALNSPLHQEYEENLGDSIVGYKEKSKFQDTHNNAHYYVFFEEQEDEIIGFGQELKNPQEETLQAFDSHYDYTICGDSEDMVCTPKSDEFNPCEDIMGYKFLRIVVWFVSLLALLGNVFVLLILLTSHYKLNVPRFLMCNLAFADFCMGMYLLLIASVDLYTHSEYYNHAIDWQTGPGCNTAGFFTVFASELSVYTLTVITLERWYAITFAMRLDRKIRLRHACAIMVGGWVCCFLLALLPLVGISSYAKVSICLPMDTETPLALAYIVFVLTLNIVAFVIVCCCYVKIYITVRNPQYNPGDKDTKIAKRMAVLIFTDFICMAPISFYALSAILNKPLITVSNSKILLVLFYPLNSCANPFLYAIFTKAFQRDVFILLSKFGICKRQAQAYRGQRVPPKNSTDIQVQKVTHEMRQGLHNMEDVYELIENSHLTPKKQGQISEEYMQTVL
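TSHR-expressing cells, 200/well, pre-treated with compound, then stimulated with EC80 TSH (4nM final) for 2 hours at 37 deg C. cAMP measured by competitive HTRF: anti-cAMP cryptate antibody in lysis buffer plus cAMP-d2, read after 30 minutes at room temperature.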
PLK1 PBD inh – qHTS for Inhibitors of PLK1-PDB (polo-like kinase 1 - polo-box domain): Primary Screen; Serine/threonine-protein kinase PLK1 (Homo sapiens), P53350; Plk1 PBD binding of FITC phosphopeptide, fluorescence polarization; Potency, µM, inactives show max response, negative = inhibition, usual class: inhibitors; actives 2.8% (n = 360,000); further: potency means the concentration at half of the fitted maximal effect; series mostly up to about 57 µM; on the % scale 0 is the no-effect control and ±100 the full control effect; nearly all actives have a fitted effect of over 65% in size
Vif-APOBEC3G blk – qHTS for Inhibitors of Vif-A3G Interactions: qHTS; AID 602310, 2012; Potency, µM (doses to about 46.1 µM), without a hit: top-dose activity, negative = active, most hits filed as inhibitors; HeLa A3G-eYFP + Vif (tagged APOBEC3G with the HIV-1 protein that degrades it), YFP fluorescence, overnight; actives 0.076% (n = 410,000); DNA dC->dU-editing enzyme APOBEC-3G (Homo sapiens), Q9HC16; further: potency means the concentration at half of the fitted maximal effect; on the % scale 0 is the no-effect control and ±100 the full control effect; nearly all actives have a fitted effect of over 60% in size
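HeLa cells stably expressing Vif and C-terminally eYFP-tagged A3G, seeded overnight at 37 deg C, then exposed to compound by pintool overnight at 37 deg C. Rise in yellow fluorescence (Ex 488/Em 500-530, Acumen) marks blocked Vif-driven A3G degradation.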
VDR confirm – qHTS for Inhibitors of the vitamin D receptor (VDR): Hit Validation in Primary Screen; VDR-coactivator inhibition assay, qHTS confirmation; shares compounds with VDR inh; Potency, µM, actives largely listed as inhibitors; actives 89% (n = 840); further: potency means the concentration at half of the fitted maximal effect
VDR FP – qHTS for Inhibitors of the vitamin D receptor (VDR): Hit Validation using a Fluorescein Assay; actives 48% (n = 840); VDR-coactivator binding, fluorescein fluorescence polarization; Potency, µM (top dose mostly 57.1 µM), inactives show at the top dose activity change, negative = inhibition, hits mostly inhibitors; AID 602200, 2012; shares compounds with VDR inh; further: potency means the concentration at half of the fitted maximal effect
VDR bla – qHTS for Inhibitors of the vitamin D receptor (VDR): Hit Validation using a Beta-Lactamase Assay; shares compounds with VDR inh; VDR beta-lactamase reporter cells, FRET ratio; cells co-treated with VDR agonist LG190178; Potency, µM (titrated, usually from 46.1 µM), inactives show top-dose activity change, negative = inhibition, hits mostly inhibitors; actives 23% (n = 840); AID 602202, 2012; further: potency means the concentration at half of the fitted maximal effect; on the % scale 0 is the no-effect control and ±100 the full control effect
VDR cytotox – qHTS for Inhibitors of the vitamin D receptor (VDR): Hit Validation using a Cytotoxicity Assay; shares compounds with VDR inh; cytotoxicity counter-screen, cell viability, qHTS; Potency, µM (highest dose often 48.3 µM), for inactives: at the highest dose activity change, negative = cytotoxicity, usual class: cytotoxic; actives 18% (n = 840); AID 602204, 2012;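 further: potency means the concentration at half of the fitted maximal effect; plate controls were DMSO for no effect and high-concentration cycloheximide for full effect; nearly all actives have a fitted effect of over 75% in size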
Active calls of the source: *; ? = inconclusive; nt = no result given. A selection: hits, their analogues and other compounds. The true share with any hit is near 3.1%. Unless noted, the call rests on the fitted dose curve; in most records, active means well fitted curve in the direction sought with a large enough effect; inconclusive means small, poorly fitted or top-dose-only effect, or another doubt; inactive means no such curve, though single readings can be large; an effect the other way counts as inactive or inconclusive.

SMILES	VDR inh	Vif-APOBEC3F blk	TSHR antagonist	PLK1 PBD inh	Vif-APOBEC3G blk	VDR confirm	VDR FP	VDR bla	VDR cytotox
O=C(NCCc1ccccc1)c1noc2c1CCc1ccccc1-2	7%	-14%	-9	0%	2%	nt	nt	nt	nt
CC(=O)C(Cc1ccccc1)NC(=O)CN1CCc2ccccc2C1 (stereo not given)	9%	6%	-5	-1%	0%	nt	nt	nt	nt
O=[N+]([O-])c1ccc(C2=Nn3c(Cn4nnc5ccccc54)nnc3SC2)cc1	?	1%	-6	5.3µM*	-6%	?	8.9µM*	-1%	?
N#Cc1c(Nc2ccc(Cl)cc2)s[nH]c1=O	10µM*	-9%	18	?	-5%	7.5*	?	2%	-14%
C[C@H](NC(=O)[C@@H](N)Cc1ccc(O)cc1)C(=O)NCC(=O)N[C@H]1CSSC[C@@H](C(=O)O)NC(=O)[C@H](CO)NC(=O)[C@H]([C@@H](C)O)NC(=O)[C@H](Cc2ccccc2)NC(=O)[C@H]([C@@H](C)O)NC(=O)[C@H](CCCCN)NC(=O)[C@H](Cc2c[nH]c3ccccc23)NC(=O)[C@H](Cc2ccccc2)NC(=O)[C@H](Cc2ccccc2)NC(=O)[C@H](CC(N)=O)NC(=O)[C@H](CCCCN)NC1=O	-3%	nt	nt	nt	nt	nt	nt	nt	nt
Cc1cc2c(=O)n(C)c(SCC(=O)Nc3cccc(O)c3)nc2s1	-14%	-18%	12	?	0%	nt	nt	nt	nt
CN1c2cccc3cccc(c23)N(C)C1(C)C	-10%	-2%	15	-7%	1%	nt	nt	nt	nt
CC(=O)c1sc2c(c1C)c(=O)n(-c1ccc(Cl)cc1)c(=O)n2Cc1ccc(Cl)cc1	5%	5%	nt	nt	1%	nt	nt	nt	nt
c1ccc(-c2nnc3sc(-c4csc5c4CCCC5)nn23)cc1	?	-6%	-2	11µM*	-16%	14*	10µM*	?	?
CS(=O)(=O)c1ccc(S(=O)CC(=O)Oc2ccc(Cl)cc2)c([N+](=O)[O-])c1 (stereo not given)	3.5µM*	-2%	0	3µM*	?	2.5*	1.6µM*	18µM*	?
CCn1nc(C)c(CCN(C)C(=O)Nc2cc(Cl)c(OC)cc2OC)c1C	13%	4%	nt	nt	3%	nt	nt	nt	nt
CCN(C(=O)CSc1nc(-c2ccc(C(C)C)cc2)no1)c1ccccc1	3%	2%	nt	nt	2%	nt	nt	nt	nt
O=S(=O)(Nc1cccc2ccccc12)c1ccccc1F	-11%	-2%	25	-3%	-8%	nt	nt	nt	nt
CN(C)c1ccc(C(=S)N2CCN(c3ccc([N+](=O)[O-])cc3)CC2)cc1	79µM*	-27%	-22	11µM*	-2%	27*	?	-11%	13%
Cc1ccc(C(=O)NN2C(=O)CSC2=S)cc1	-2%	9%	1	-5%	-4%	nt	nt	nt	nt
Cc1ccc(CC(=O)NNC(=O)c2ccncc2)cc1C	79µM*	8%	1	12µM*	0%	27*	28µM*	21%	3%
O=C(CSc1nnc(Cc2ccc3c(c2)OCO3)n1C1CCCCC1)NC1CCCC1	10%	3%	-3	-7%	0%	nt	nt	nt	nt
Cc1ccc(/C=c2\sc3nc(-c4ccccc4Br)nn3c2=O)o1	11%	1%	2	-26%	2%	nt	nt	nt	nt
CCOCCCNCc1ccc(OC)c(OC)c1	0%	-14%	-5	-3%	2%	nt	nt	nt	nt
CCOC(=O)COc1ccc(Br)cc1/C=C/c1[nH]c(=O)[nH]c(=O)c1[N+](=O)[O-]	14µM*	-4%	-40	-28%	?	3.8*	?	-30%	?
CC(C)Oc1ccc(C(=O)CCN2CCCCC2)cc1	?	-2%	-1	?	-10%	7.1*	3.2µM*	?	-19%
O=C(Oc1oc(-c2ccco2)nc1C=Nc1ccccc1)c1ccoc1	50µM*	-2%	12	4.7µM*	0%	?	?	?	?
O=C(CCS(=O)(=O)c1nc(-c2cccs2)cc(C(F)(F)F)n1)Nc1cc(Br)ccc1O	11µM*	1%	nt	nt	-10%	3.2*	3.5µM*	-1%	?
O=C(Cn1nnc2ccccc2c1=O)NCc1ccco1	9%	2%	3	-5%	-4%	nt	nt	nt	nt
COc1cc(OC)cc(-c2nc3ccccc3c(=O)n2OC(=O)c2ccccc2C)c1	-10%	0%	-5	-17%	-2%	nt	nt	nt	nt
SMILES	VDR inh	Vif-APOBEC3F blk	TSHR antagonist	PLK1 PBD inh	Vif-APOBEC3G blk	VDR confirm	VDR FP	VDR bla	VDR cytotox
Cc1cc(N2CCOCC2)ccc1/C=C\[N+](=O)[O-]	28µM*	-23%	2	13µM*	-28%	6.7*	43%	?	16µM*
COc1ccc(-c2nc3cnc(N4CCOCC4)nc3n(-c3ccccc3)c2=O)cc1	4%	nt	nt	nt	nt	nt	nt	nt	nt
O=C(NCc1cccnc1)/C(=C\c1ccc(-c2ccc(Cl)c(Cl)c2)o1)S(=O)(=O)c1ccccc1	40µM*	-12%	?	-29%	-16%	15*	?	12µM*	15µM*
NC(=O)C[C@@H](N)C(=O)O	4%	nt	nt	nt	nt	nt	nt	nt	nt
Cc1ccsc1C1NC(=O)c2ccccc2N1 (stereo not given)	-8%	-9%	-7	-11%	?	nt	nt	nt	nt
Cc1cc(O)c(C(c2ccc(Cl)cc2)N2CCN(c3ccccc3)CC2)c(=O)n1Cc1ccco1 (stereo not given)	10%	4%	nt	nt	0%	nt	nt	nt	nt
CCOC(=O)/C(C#N)=C1\C(=O)N(Cc2ccccc2)c2ccccc21	28µM*	-9%	4	3.4µM*	0%	6.7*	?	9%	11%
O=C(Oc1ccccc1/C=C\C(=O)c1cc2ccccc2o1)c1cccc(F)c1	28µM*	?	-2	-13%	-5%	11*	?	?	?
O=C(CNC(=O)c1ccco1)Nc1ccc(Cl)cc1	-7%	6%	-5	-9%	2%	nt	nt	nt	nt
